HCMV antiviral: inhibitors of human cytomegalovirus; HFF cells, HCMV-luciferase reporter, 72 h; active compounds read low; activity change, negative = inhibition, % at 57.5 µM; 410,000 compounds, 4.5% hits; AID 1259415; in the data active means activity change below about -60%; inconclusive means no clear call, values can overlap the other calls; inactive means above about -39%
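Two compound doses tested in HFFs infected with HCMV-luciferase, MOI 1 PFU/cell, 72 h at 37C. Lysate luminescence read with OneGlo; data normalized against buffer-only and 10uM Salinomycin inhibitor controls.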
Vaccinia Venus: inhibitors of vaccinia virus (Venus reporter) | Potency, µM (doses to about 36.5 µM), inactives show at the top dose activity change, negative = inhibition, actives largely listed as inhibitors | 330,000 compounds, 0.46% hits | Vaccinia virus Venus reporter expression, fluorescence; calls by dose curve; tested in A549 cells; further: potency means the concentration at half of the fitted maximal effect; nearly all actives have a fitted effect of over 30% in size
HCV inhibitor: HCV inhibition | Potency, µM (doses to about 41.8 µM), for the others: top-dose activity change, negative = inhibition, actives largely listed as inhibitors | Huh7.5.1 HCVcc-Cre infection, luciferase reporter, 44 h | AID 651820 | 340,000 compounds, 3.4% hits; active means well fitted inhibition curve with a large enough effect; inconclusive means small, poorly fitted or top-dose-only effect, or another doubt; inactive means no such curve, though single readings can be large or run the other way; further: potency means the concentration at half of the fitted maximal effect
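Reporter virus HCVcc-Cre (~0.5 moi) infects cells exposed to compound; seeding density 1,000 cells/well with 4 h settling beforehand. Luminescence, 15 sec read, taken 44 h post-infection following a 15 min RT substrate incubation.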
VACV mCherry inh: inhibitors of vaccinia virus infection (mCherry reporter signal) | Vaccinia virus mCherry reporter infection, fluorescence | Potency, µM (doses to about 36.5 µM), for the others: at the highest dose activity change, negative = inhibition, usual class: inhibitors | 310,000 compounds, 0.63% hits; calls by dose curve; tested in A549 cells; further: potency means the concentration at half of the fitted maximal effect; nearly all actives have a fitted effect of over 35% in size
FMDV antiviral: antivirals against foot and mouth disease virus | FMDV antiviral cell-based qHTS | Potency, µM (series often up to 57.9 µM), without a hit: at the highest dose activity change, negative = inhibition, usual class: inhibitors | 410,000 compounds, 1.2% hits | AID 1159524; calls by dose curve; tested in HEK293T cells; further: read-out not given here; potency means the concentration at half of the fitted maximal effect; nearly all actives have a fitted effect of over 45% in size
The depositor's hits bear a star; i = inactive; ? = inconclusive; nt = no result given. An excerpt weighted towards active compounds, which were near 7.3% of everything screened. On the % scale 0 is the no-effect control and ±100 the full control effect.

SMILES | HCMV antiviral | Vaccinia Venus | HCV inhibitor | VACV mCherry inh | FMDV antiviral
CC(C)Cn1c(=O)c(C(=O)Nc2cnccn2)c(O)c2ccccc21 | -4.5 | 10.7% | 1.7% | -2.8% | -9.6%
COc1cc(-c2n[nH]c3ccnc(-c4cccc5ncccc45)c23)cc(OC)c1OC | 3.6 | nt | nt | nt | nt
Cc1ccc(S(=O)(=O)Nc2ccccc2F)cc1C(=O)NNC(=O)c1ccccc1O | -87.2* | 3.6% | ? | ? | 2.3%
O=C(/C=C/c1ccc(OC(F)F)cc1)Nc1cccc(S(=O)(=O)N2CCOCC2)c1 | -75.0* | ? | 5.62µM* | -17.8% | ?
COc1ccccc1OCc1nc(C#N)c(NCc2ccc(C)cc2)o1 | 2.0 | 7.7% | nt | -10.4% | -13.3%
O=C(NC1CCN(CC(=O)N(c2ccccc2)c2ccccc2)CC1)c1ccc([N+](=O)[O-])cc1 | 12.6 | -12.6% | ? | -9.6% | -12.1%
COc1cccc(C(=O)C2CCCN(C/C=C/c3ccccc3OC)C2)c1 (stereo unspecified) | -6.7 | -18.0% | 11.1% | -26.0% | -5.4%
Cc1cccc(CC2S/C(=N/c3ccccn3)NC2=O)c1 (stereo unspecified) | -64.6* | -18.0% | 9.6% | nt | -4.5%
O=C(Nc1ccc(Cl)cc1)C1CCN(c2nc3ccccc3n3cccc23)CC1 | -22.3 | -20.9% | nt | -18.3% | -13.3%
COCCn1c(C)cc(C(=O)CSc2nc(C)c(C)c(C)n2)c1C | 14.9 | -13.0% | -4.9% | -18.8% | -24.3%
CCCC(C)NC(=O)COc1ccc(Sc2ccc(OCC(=O)NC(C)CCC)cc2)cc1 (stereo unspecified) | -71.6* | -23.5% | ? | ? | ?
CCCCc1c(-c2ccccc2OC)ncn1Cc1cccc(-c2ccccc2)c1 | ? | ? | nt | -21.4% | ?
O=C(NCc1ccc(F)cc1)c1c(O)nc2ccccn2c1=O | -61.5* | 1.8% | nt | -1.5% | -7.0%
CC(=O)c1c(C)[nH]c(C(=O)Nc2ccc(C)c(S(=O)(=O)N(C)C)c2)c1C | 308.0 | -12.4% | ? | -5.0% | 32.3%
CN(C)c1ccc(C=O)c(F)c1 | nt | 5.2% | nt | -9.5% | nt
COc1ccc(NC(=O)c2[nH]c(C)c(C(C)=O)c2C)cc1S(=O)(=O)N1CCOCC1 | 161.0 | -7.2% | ? | -11.9% | -17.3%
CN1CCN(c2ccc(NC(=O)Oc3ccccc3)cc2)CC1 | -13.2 | -0.6% | 18.3% | -8.3% | 46.0%
CCOc1ccc(Cl)cc1C1=CC(=O)C[C@H](c2ccc(OC)cc2)C1 | -38.7 | -24.8% | 8.91µM* | i | 0.0%
OCCNCCc1c[nH]c2ccc(OCc3ccccc3)cc12 | -60.3* | nt | -22.9% | nt | 0.3%
COc1ccc(NS(=O)(=O)c2ccc(C)c(C(=O)NNC(=O)c3ccccc3O)c2)cc1 | -6.9 | -14.8% | ? | -15.2% | -6.8%
COc1ccc(Nc2oc(COc3ccccc3OC)nc2C#N)cc1 | -79.6* | -3.4% | -1.1% | -12.4% | 11.5%
CC(C)N(CCCNC(=O)Cn1c(=O)c2cccn2c2ccccc21)Cc1ccccc1 | -1.1 | nt | -2.6% | nt | -1.2%
Cn1nc(-c2ccccc2)cc1NC(=O)c1ccccc1 | 10.4 | -7.5% | 1.8% | -7.6% | 12.0%
CCOc1ccccc1-c1cc(C(=O)N/N=C/c2ccc(O)c(OC)c2)c2ccccc2n1 | -33.2 | 9.7% | -3.7% | 12.6µM* | ?
CC(C)c1ccc(-c2noc(SCC(=O)N3CCCCC3)n2)cc1 | 17.9 | -7.7% | nt | -16.0% | 5.9%
Cc1cc(S(=O)(=O)N(Cc2cccs2)Cc2ccccc2F)ccc1-n1cnnn1 | -63.7* | -6.6% | ? | i | 29.5%
CCc1ccc(CNC(=O)CCc2c(C)nn(-c3ccc(N4CCCC4)nn3)c2C)cc1 | -33.1 | -11.4% | nt | -3.0% | 0.7%
COc1cc(C2NC(=O)N(C)C3=C2C(=O)N(c2cccc(Cl)c2)C3)ccc1O (stereo unspecified) | 15.5 | -1.5% | nt | -0.4% | -21.2%
